Assays:
Assay in all cases: PBM; 200 nM protein, PBS
Conditions in all cases: dsDNA, one strand shown
[1] = target: HESX1 (Homo sapiens, UniProt Q9UBX0 95-180, R165K)
[2] = target: HESX1 (Homo sapiens, UniProt Q9UBX0 95-180)
[3] = target: HESX1 (Homo sapiens, UniProt Q9UBX0 95-180, R109Q)
[4] = target: ALX3 (Homo sapiens, UniProt O95076 139-225, L168Q)
[5] = target: HESX1 (Homo sapiens, UniProt Q9UBX0 95-180, P111T)
[6] = target: ALX3 (Homo sapiens, UniProt O95076 139-225, L168V)
[7] = target: HESX1 (Homo sapiens, UniProt Q9UBX0 95-180, F115L)
[8] = target: PROP1 (Homo sapiens, UniProt O75360 56-141)
[9] = target: PROP1 (Homo sapiens, UniProt O75360 56-141, R99H)
[10] = target: PROP1 (Homo sapiens, UniProt O75360 56-141, F88S)
PROP1 (Homo sapiens, UniProt O75360 56-141, F88S), sequence (O75360 56-141 F88S): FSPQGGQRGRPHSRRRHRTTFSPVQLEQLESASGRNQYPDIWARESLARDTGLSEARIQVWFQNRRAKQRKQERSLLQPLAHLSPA

HESX1 (Homo sapiens, UniProt Q9UBX0 95-180, R165K), sequence (Q9UBX0 95-180 R165K): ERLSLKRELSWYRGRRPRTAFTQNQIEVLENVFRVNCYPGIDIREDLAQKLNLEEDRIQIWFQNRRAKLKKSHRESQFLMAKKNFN
HESX1 (Homo sapiens, UniProt Q9UBX0 95-180, R109Q), sequence (Q9UBX0 95-180 R109Q): as the sequence (Q9UBX0 95-180 R165K) above, with R15Q, K71R counted along it
HESX1 (Homo sapiens, UniProt Q9UBX0 95-180), sequence (Q9UBX0 95-180): as the sequence (Q9UBX0 95-180 R165K) above, with K71R counted along it
HESX1 (Homo sapiens, UniProt Q9UBX0 95-180, F115L), sequence (Q9UBX0 95-180 F115L): as the sequence (Q9UBX0 95-180 R165K) above, with F21L, K71R counted along it
HESX1 (Homo sapiens, UniProt Q9UBX0 95-180, P111T), sequence (Q9UBX0 95-180 P111T): as the sequence (Q9UBX0 95-180 R165K) above, with P17T, K71R counted along it
PROP1 (Homo sapiens, UniProt O75360 56-141, R99H), sequence (O75360 56-141 R99H): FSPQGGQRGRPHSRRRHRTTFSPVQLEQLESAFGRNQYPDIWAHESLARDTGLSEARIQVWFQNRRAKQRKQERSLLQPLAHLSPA
PROP1 (Homo sapiens, UniProt O75360 56-141), sequence (O75360 56-141): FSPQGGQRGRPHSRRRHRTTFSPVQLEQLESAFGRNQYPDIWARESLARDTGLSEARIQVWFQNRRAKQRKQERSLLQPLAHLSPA
ALX3 (Homo sapiens, UniProt O95076 139-225, L168Q), sequence (O95076 139-225 L168Q): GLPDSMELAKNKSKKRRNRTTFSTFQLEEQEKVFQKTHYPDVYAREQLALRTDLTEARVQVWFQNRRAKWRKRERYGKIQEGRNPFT
ALX3 (Homo sapiens, UniProt O95076 139-225, L168V), sequence (O95076 139-225 L168V): as the sequence (O95076 139-225 L168Q) above, with Q30V counted along it

Row | Sequence | binding signal [1] | binding signal [2] | binding signal [3] | binding signal [4] | binding signal [5] | binding signal [6] | binding signal [7] | binding signal [8] | binding signal [9] | binding signal [10]
1 | CGCCCAAG | 6.57 upbm affinity estimate (log intensity, higher = more binding, comparable within an allelic series) | 6.59 upbm affinity estimate (log intensity, higher = more binding, comparable within an allelic series) | 6.54 upbm affinity estimate (log intensity, higher = more binding, comparable within an allelic series) | 7.8 upbm affinity estimate (log intensity, higher = more binding, comparable within an allelic series) | 6.5 upbm affinity estimate (log intensity, higher = more binding, comparable within an allelic series) | 7.74 upbm affinity estimate (log intensity, higher = more binding, comparable within an allelic series) | 6.55 upbm affinity estimate (log intensity, higher = more binding, comparable within an allelic series) | – | – | –
2 | AGAGGAGC | 6.5 upbm affinity estimate (log intensity, higher = more binding, comparable within an allelic series) | 6.51 upbm affinity estimate (log intensity, higher = more binding, comparable within an allelic series) | 6.44 upbm affinity estimate (log intensity, higher = more binding, comparable within an allelic series) | – | 6.47 upbm affinity estimate (log intensity, higher = more binding, comparable within an allelic series) | – | 6.59 upbm affinity estimate (log intensity, higher = more binding, comparable within an allelic series) | – | – | –
3 | CAGAGTCA | 6.47 upbm affinity estimate (log intensity, higher = more binding, comparable within an allelic series) | 6.43 upbm affinity estimate (log intensity, higher = more binding, comparable within an allelic series) | 6.67 upbm affinity estimate (log intensity, higher = more binding, comparable within an allelic series) | – | 6.59 upbm affinity estimate (log intensity, higher = more binding, comparable within an allelic series) | – | 6.54 upbm affinity estimate (log intensity, higher = more binding, comparable within an allelic series) | – | – | –
4 | CAATATCG | 7.31 upbm affinity estimate (log intensity, higher = more binding, comparable within an allelic series) | 7.37 upbm affinity estimate (log intensity, higher = more binding, comparable within an allelic series) | 7.14 upbm affinity estimate (log intensity, higher = more binding, comparable within an allelic series) | – | 7.2 upbm affinity estimate (log intensity, higher = more binding, comparable within an allelic series) | – | – | – | – | –
5 | ATTAGCGA | 9.89 upbm affinity estimate (log intensity, higher = more binding, comparable within an allelic series) | 10.1 upbm affinity estimate (log intensity, higher = more binding, comparable within an allelic series) | – | – | 8.88 upbm affinity estimate (log intensity, higher = more binding, comparable within an allelic series) | – | – | 10.2 upbm affinity estimate (log intensity, higher = more binding, comparable within an allelic series) | 9.94 upbm affinity estimate (log intensity, higher = more binding, comparable within an allelic series) | 7.4 upbm affinity estimate (log intensity, higher = more binding, comparable within an allelic series)
6 | AGGTGGCC | 6.42 upbm affinity estimate (log intensity, higher = more binding, comparable within an allelic series) | 6.42 upbm affinity estimate (log intensity, higher = more binding, comparable within an allelic series) | 6.5 upbm affinity estimate (log intensity, higher = more binding, comparable within an allelic series) | – | 6.47 upbm affinity estimate (log intensity, higher = more binding, comparable within an allelic series) | – | 6.46 upbm affinity estimate (log intensity, higher = more binding, comparable within an allelic series) | – | – | –
7 | CTTGGCGA | 6.46 upbm affinity estimate (log intensity, higher = more binding, comparable within an allelic series) | 6.46 upbm affinity estimate (log intensity, higher = more binding, comparable within an allelic series) | 6.48 upbm affinity estimate (log intensity, higher = more binding, comparable within an allelic series) | – | 6.51 upbm affinity estimate (log intensity, higher = more binding, comparable within an allelic series) | – | 6.53 upbm affinity estimate (log intensity, higher = more binding, comparable within an allelic series) | 6.63 upbm affinity estimate (log intensity, higher = more binding, comparable within an allelic series) | 6.61 upbm affinity estimate (log intensity, higher = more binding, comparable within an allelic series) | 6.64 upbm affinity estimate (log intensity, higher = more binding, comparable within an allelic series)
8 | AGTCGCGC | 6.38 upbm affinity estimate (log intensity, higher = more binding, comparable within an allelic series) | 6.32 upbm affinity estimate (log intensity, higher = more binding, comparable within an allelic series) | 6.51 upbm affinity estimate (log intensity, higher = more binding, comparable within an allelic series) | – | 6.45 upbm affinity estimate (log intensity, higher = more binding, comparable within an allelic series) | – | 6.58 upbm affinity estimate (log intensity, higher = more binding, comparable within an allelic series) | – | – | –
9 | ATTGATTC | 7.97 upbm affinity estimate (log intensity, higher = more binding, comparable within an allelic series) | 8.12 upbm affinity estimate (log intensity, higher = more binding, comparable within an allelic series) | 7.41 upbm affinity estimate (log intensity, higher = more binding, comparable within an allelic series) | – | 7.74 upbm affinity estimate (log intensity, higher = more binding, comparable within an allelic series) | – | – | – | – | –
